Screening results from PubChem BioAssay.
Compounds with a hit are over-represented: about 11% of the library has one in this group of screens.
HEK293 tox – kills HEK 293 cells; HEK 293 viability, ATP luminescence (CellTiter-Glo), 48-72 h; Potency, µM (top dose mostly 115 µM), inactives show at the top dose activity change, negative = cytotoxicity, most hits filed as inhibitors; 94,000 compounds, 6.6% hits; also: nearly all actives have a fitted effect of over 60% in size
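CellTiter-Glo luminescence (cellular ATP) was read after 48 or 72 hr of compound exposure at 37 degree Celsius. Cells were HEK 293 plated at 250 cells/well.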
Luciferase inh – inhibitors of firefly (Photinus pyralis) luciferase. P08659. purified P. pyralis luciferase, luminescence, biochemical. Potency, µM (titrated, usually from 115 µM), hits mostly inhibitors. 76,000 compounds, 2.5% hits. AID 1347043; also: nearly all actives have a fitted effect of over 65% in size
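Cell-free enzyme assay, 10nM P. pyralis luciferase, luciferin and ATP each at 10uM. Inhibition profiled over a 6-point titration, read as luminescence.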
NIH3T3 tox – kills NIH 3T3 cells | Potency, µM (top dose mostly 96.7 µM), without a hit: at the highest dose activity change, negative = cytotoxicity, actives largely listed as inhibitors | NIH 3T3 viability, CellTiter-Glo ATP luminescence, 48-72 h | 94,000 compounds, 4.3% hits; also: nearly all actives have a fitted effect of over 55% in size
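Cytotoxicity was measured by CellTiter-Glo ATP luminescence after 48 or 72 h compound exposure at 37 °C. Mouse NIH 3T3 fibroblasts were seeded at 400 cells/well and dosed by 23 nL pin transfer.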
hNpr1 antagonist – human Npr1 receptor antagonism; HEK293 hNpr1 GloSensor cGMP, ANP-stimulated luminescence; Potency, µM (titrated, usually from 46.3 µM), inactives show at the highest dose activity change, negative = inhibition, actives largely listed as inhibitors; 76,000 compounds, 1.6% hits; AID 1347048; calls by dose curve; also: nearly all actives have a fitted effect of over 60% in size
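Compound pre-incubated 30 min at room temperature on GloSensor-loaded HEK293 cells stably carrying hNpr1 and the pGS-40F cGMP biosensor. Stimulation uses hNppA at 0.1 nM final; luminescence is taken at baseline and 20 min post-agonist.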
Numbers without * were called inactive; i = inactive; ? = inconclusive; / = no result shown; ! = a repeat was not active; [ ] = remark or other dose. Unless noted, calls follow the shape of the dose curve; as a rule, active = well fitted curve in the direction sought with a large enough effect; inconclusive = small, poorly fitted or top-dose-only effect, or another doubt; inactive = no such curve, though single readings can be large; an effect the other way counts as inactive or inconclusive. % is scaled to controls: 0 for no effect and ±100 for the full control effect; potency is read from the fitted curve at half-maximal effect.

SMILES	HEK293 tox	Luciferase inh	NIH3T3 tox	hNpr1 antagonist
O=C(NCc1ccc(C(F)(F)F)cc1)C1CCCN(Cc2cccc(-c3ccsc3)c2)C1 (stereo not drawn)	?	/	35.5µM*	/
COc1ccccc1N1CCN(C(=O)Cn2cccc2-c2nc(-c3ccc(F)cc3)no2)CC1	39.8µM*	i	?	-4.0%
c1cc(Cn2ccc3c(N4CCOCC4)nc(-c4ccc5cn[nH]c5c4)cc32)ccn1	39.8µM*	i	25.1µM*	-21.2%[70.6 µM]
CC(C)(C)NC(=O)NCc1nnc2n1C(C(=O)NCc1cccs1)CC2 (stereo not drawn)	0.1%	/	-15.1%	/
Cc1cc2cc(-c3c(C)noc3C)nc(N(C)C)c2o1	100µM*	i	?	-1.7%[70.6 µM]
c1ccc2ncc(CNC[C@H]3Cn4c(-c5ccc6c(c5)OCCO6)cnc4CO3)cc2c1	50.1µM*	?	?	35.5µM*
CCC(C)NC(=O)N1CC(Oc2ccccc2-c2nc(-c3ccccc3)no2)C1 (stereo not drawn)	?	?	35.5µM*	-4.5%
CNC(=O)c1cc(C2CC2)nc2c1c(C1CCCN(C(=O)c3ccccc3OC)C1)nn2C (stereo not drawn)	-15.2%	/	-16.5%	/
Cc1nc(CCC(=O)NCc2ccc3[nH]c(-c4ccccc4F)c(C)c3c2)n[nH]1	?	15.8µM*	?	-1.1%
FC(F)(F)c1cccc(C2=NOC3(CCCN(Cc4cccc5ccccc45)C3)C2)c1 (stereo not drawn)	?	i	?	8.0%
O=C(Nc1ccc2c(c1)OCCO2)N1CCCC1Cc1noc(Cc2ccccc2)n1 (stereo not drawn)	-23.4%	/	?	/
O=c1c2nc(Nc3cccc(F)c3)ccc2ncn1Cc1ccccc1	79.4µM*	?	?	-19.0%[70.6 µM]
COCc1ccc2c(c1)c(OC(C)(C)C(=O)NC1CC1)nn2CCC(C)C	?	i	?	?
Cc1nn(-c2ccccc2)c2c1C(C1CC1)N(C1CCN(Cc3ccccc3)CC1)C2=O (stereo not drawn)	-3.8%	/	-12.4%	/
Cc1noc2c(NC3CCN(C)CC3)cc(-c3ccc(F)cc3)nc12	63.1µM*	i	10µM*	0.9%[70.6 µM]
O=C(c1cccc(Cl)c1)N1CCC(C(=O)N2CCC(N3CCCC3=O)CC2)CC1	-5.0%	/	-18.2%	/
Cc1cccc(C(=O)N2CCC(Cc3nncn3Cc3ccccc3)CC2)c1	?	/	-10.2%	/
O=C(Nc1ccccc1)c1cnc2n1CCN(CC1CCCC1)CC2	-22.4%[172 µM]	i	?	0.7%[70.6 µM]
COc1ccc(C2Cn3nnc(C(=O)N4CCN(C(=O)c5c(F)cccc5F)CC4)c3CO2)cc1 (stereo not drawn)	?	i	?	-2.4%
O=S(=O)(Cc1ccccc1)N[C@H]1CO[C@H]2[C@@H]1OC[C@@H]2Nc1nccc(-c2cccc(F)c2)n1	31.6µM*	i	?	?
COc1ccccc1N1CCCc2ncc(C(=O)NCCOc3ccccc3)cc21	100µM*	i	89.1µM*	-4.1%[70.6 µM]
NC[C@H]1O[C@H](Cc2cc(-c3ccc(F)cc3)on2)CC[C@@H]1O	?	35.5µM*	-6.1%[174 µM]	14.1µM*
CC1CCCN1C(=O)c1cc(-c2ccccc2C(F)(F)F)nc2c1cnn2C (stereo not drawn)	-31.6%	/	-32.9%	/
COc1ccccc1-c1nnc([C@H]2CCN(CC3CCCCC3)C2)o1	?	i	?	6.3%[70.6 µM]
CCC(=O)N1CCc2c(C(=O)Nc3cc(OC)cc(OC)c3)cccc21	-3.9%	i	i	-1.2%
SMILES	HEK293 tox	Luciferase inh	NIH3T3 tox	hNpr1 antagonist
COCc1ccc2c(c1)c(OC(C)(C)C(=O)N1CCN(CCO)CC1)nn2Cc1ccccc1	i	i	?	-11.9%
COc1cccc(CNC[C@H]2O[C@H](Cc3cc(-c4ccccn4)on3)CC[C@@H]2O)c1	-4.7%[172 µM]	i	-0.9%[174 µM]	-16.8%[70.6 µM]
c1ccc(CN2Cc3[nH]cnc3C[C@H]2c2nc(-c3ccncc3)no2)cc1	?	i	?	-5.8%[70.6 µM]
Cc1ccc(CN2CCC(N3CCCCCC3=O)CC2)cc1	-2.3%[172 µM]	i	-4.9%[138 µM]	8.7%[70.6 µM]
O=C(NCc1ccc(Cl)cc1)c1cn2cc(-c3ccccc3)sc2n1	?	/	-10.8%	/
COCCN1C(=O)CS(=O)(=O)C12CCN(C(=O)Cc1ccc(Cl)cc1)CC2	-8.5%	i	-19.0%	-2.5%
COc1ccc(Nc2ccnc(N3CCC(NC(=O)Nc4ccc(Cl)cc4)CC3)n2)cc1	20µM*	/	31.6µM*	/
Cc1cc(C)cc(-c2ccc(CN3CCCC(NC(=O)C(C)C)C3)cc2)c1 (stereo not drawn)	-34.7%	/	-22.3%	/
Cc1ccccc1Nc1n[nH]c(C(O)c2ccc3c(c2)CCO3)n1 (stereo not drawn)	?	i	?	-5.4%[70.6 µM]
CN(Cc1ccccc1C(F)(F)F)C(=O)Cc1cccc(Cl)c1	79.4µM*	i	?	0.0%[70.6 µM]
CN(C)c1ccc2c(c1)CN(C(=O)c1cnccn1)CCO2	-3.6%	/	-19.3%	/
COCCCn1c(=O)c(C(=O)N2CCN(C(=O)N(C)C)CC2)nc2cccnc21	2.3%	/	0.9%	/
Cc1ccnn1CC(=O)N1CCOc2c(O)cc(-c3cccc(Cl)c3)cc2C1	?	i	?	-28.3%
O=C(c1nc2sccn2c1-c1ccc(C(F)(F)F)cc1)N1CCCCC1	?	/	-29.6%	/
O=C(NCc1ccnc2[nH]ccc12)c1ccc2ccccc2n1	89.1µM*	?	?	?
Cc1nn(Cc2ccccc2)c(C)c1[C@@H]1C=C[C@@H](NC(=O)Nc2cccc(C#N)c2)C1	70.8µM*	i	?	-1.5%[70.6 µM]
COc1ccc(CN2CC3(COCC2=O)CN(c2ccc(C(F)(F)F)cn2)C3)cc1F	?	i	?	-4.0%[70.6 µM]
O=C(NCCC1CCCCC1)C1CCCN(Cc2cccc(-c3ccsc3)c2)C1 (stereo not drawn)	44.7µM*	/	?	/
CN(C)C(=O)NCCNC(=O)c1ccc(-c2cncnc2)cc1	0.4%[172 µM]	/	-18.3%[138 µM]	/
O=C(Nc1ccc([C@@H](O)[C@H]2COCC(=O)N2Cc2ccccc2)cc1)c1ccc(F)cc1	100µM*	i	?	-8.8%[70.6 µM]
CCN1Cc2cc(OC)ccc2N(CC(O)COc2ccc(OC)cc2)CCC1=O (stereo not drawn)	-31.4%	/	?	/
Cc1nc(C(=O)N2CCOc3c(O)cc(-c4cccc(Cl)c4)cc3C2)cs1	17.8µM*	i	?	?
CC1CCN(C(=O)c2cc3c(s2)CCN(C(=O)c2ccc(Cl)cc2)C3)CC1	39.8µM*	i	?	-14.4%
CSCC[C@@H]1NC(=O)c2cc(NC(=O)c3cc(-c4cccnc4)n[nH]3)ccc2NC1=O	-15.9%	i	-29.8%	7.9%
O=c1n(-c2ccc(C(F)(F)F)cc2)nc2n1CCN(Cc1ccc(C(F)(F)F)cc1)C2	35.5µM*!	i	?	?
O=C1CCN(S(=O)(=O)c2ccccc2)CCCN(Cc2cccc(F)c2)CCN1	-23.4%	i	-29.5%	-1.7%
CC(C)(C)C(=O)N1CCN(C(=O)c2nc3cccnc3n(Cc3ccccc3)c2=O)CC1	-12.4%	/	-6.6%	/
COc1ccc(-c2nc(C(C)C)nc3c2CCN(C(=O)c2cccc(Cl)c2)CC3)cc1	?	i	44.7µM*	-19.6%
